# From PubChem BioAssay (NCI)
# Compounds without any hit were thinned out: in the full panel of roughly 79,000, 15% have a hit. A number with no mark means an inactive call. Activity calls are given as the source filed them. Rule as the data show it: active = growth inhibition above about 70%; inactive = the rest.
# How the values were obtained:
# [1] = NCI Yeast Anticancer Drug Screen. Data for the rad52 strain (AID 147);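 also: 0% = growth of vehicle-treated control cultures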; conditions: S. cerevisiae rad52 mutant growth inhibition, hits give high values
# Summary of the method: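 Screen used a yeast mutant impaired in DNA repair. After compound exposure, growth was measured. Values reflect inhibition compared with vehicle-treated cells.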
# [2] = NCI Yeast Anticancer Drug Screen. Data for the wt1 strain (AID 149);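 also: 0% = growth of vehicle-treated wt1 cultures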; conditions: S. cerevisiae wt1 strain (SPY 50644) growth inhibition, hits give high values
# Summary of the method: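 The wt1 strain was treated with compounds, and growth was compared with vehicle-treated cultures to give inhibition.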
# [3] = NCI Yeast Anticancer Drug Screen. Data for the rad50EPP+ strain (AID 151);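 also: 0% = growth of vehicle-treated control cultures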; conditions: S. cerevisiae rad50 mutant strain, hits give high values
# Summary of the method: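 Exposing the rad50EPP+ strain to each compound, growth was compared with vehicle-only cultures to give inhibition.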
# [4] = NCI Yeast Anticancer Drug Screen. Data for the mgt1 strain (AID 153); conditions: S. cerevisiae mgt1 mutant growth inhibition, hits give high values
# Summary of the method: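 Genetically defined yeast (mgt1) treated with compound; inhibition of growth expressed against vehicle-treated controls.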
# [5] = NCI Yeast Anticancer Drug Screen. Data for the rad50 strain (AID 155);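 also: 0% = growth of vehicle-only cultures of the same strain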; conditions: S. cerevisiae rad50 strain growth inhibition, hits give high values
# Summary of the method: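 Cells are treated with compound, grown, and their growth is then scored against vehicle-only cultures of the same repair-deficient yeast strain.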
# [6] = NCI Yeast Anticancer Drug Screen. Data for the mec2-1 strain (AID 157); conditions: S. cerevisiae mec2-1 strain, hits give high values
# Summary of the method: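 Readout is yeast growth inhibition, normalised to vehicle-treated controls, in the mec2-1 strain exposed to compound.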
# [7] = NCI Yeast Anticancer Drug Screen. Data for the rad14 strain (AID 159);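 also: 0% = growth of vehicle-treated control cultures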; conditions: S. cerevisiae rad14 strain growth inhibition, hits give high values
# Summary of the method: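 Readout: yeast growth inhibition, referenced to vehicle-only cultures. Strain bears a defined alteration in DNA damage repair.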
# [8] = NCI Yeast Anticancer Drug Screen. Data for the sgs1 mgt1 strain (AID 161);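 also: 0% = growth of cultures given vehicle only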; conditions: S. cerevisiae sgs1 mgt1 strain, hits give high values
# Summary of the method: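 Compounds are added to genetically altered yeast, and growth is compared with cultures given vehicle alone to give percent inhibition.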
# [9] = NCI Yeast Anticancer Drug Screen. Data for the CLN2oe strain (AID 163);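 also: 0% = growth of vehicle-only control cultures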; conditions: S. cerevisiae CLN2oe strain, hits give high values
# Summary of the method: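 Values reflect how much compound exposure reduced yeast growth, referenced to vehicle-exposed cells. Assay organism is a strain with a defined genetic change affecting cell-cycle control.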
# [10] = NCI Yeast Anticancer Drug Screen. Data for the cln2 rad14 strain (AID 165);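 also: 0% = growth equal to vehicle treated cultures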; conditions: S. cerevisiae cln2 rad14 strain, hits give high values
# Summary of the method: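 Relative to vehicle controls, growth inhibition of compound-treated cln2 rad14 yeast was recorded.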
# [11] = NCI Yeast Anticancer Drug Screen. Data for the bub3 strain (AID 167); conditions: S. cerevisiae bub3 mutant strain, hits give high values
# Summary of the method: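 Part of a panel of yeast mutants defective in DNA damage repair or cell cycle regulation. Each strain is grown with compound, and inhibition is calculated relative to solvent-treated cultures.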
# [12] = NCI Yeast Anticancer Drug Screen. Data for the wt2 strain (AID 169);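 also: 0% = growth of vehicle-treated yeast cultures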; conditions: S. cerevisiae wt2 strain growth inhibition, hits give high values
# Summary of the method: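 Values express reduction in yeast growth under compound treatment, referenced to vehicle-treated cells.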
# [13] = NCI Yeast Anticancer Drug Screen. Data for the mlh1 strain (AID 171);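 also: 0% = growth of vehicle-treated control cultures of the same strain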; conditions: S. cerevisiae mlh1 strain growth inhibition, hits give high values
# Summary of the method: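 Steps: expose the defined-mutant yeast strain to compound; expose a parallel culture to vehicle; measure growth; express compound effect as inhibition relative to the vehicle culture.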
# [14] = NCI Yeast Anticancer Drug Screen. Data for the sgs1 strain (AID 173);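 also: 0% = growth of vehicle-only control cultures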; conditions: S. cerevisiae sgs1 mutant, hits give high values
# Summary of the method: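 Treat defined-mutant yeast with compound; measure growth; calculate inhibition relative to vehicle-treated cells.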
# [15] = NCI Yeast Anticancer Drug Screen. Data for the mlh1 rad18 strain (AID 175); conditions: S. cerevisiae mlh1 rad18 strain growth inhibition, hits give high values
# Summary of the method: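 Test agents were incubated with a yeast strain of defined genotype (DNA damage repair defect). Inhibition of growth was derived by comparison with vehicle-exposed cultures.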
# [16] = NCI Yeast Anticancer Drug Screen. Data for the rad18 strain (AID 177); conditions: S. cerevisiae rad18 mutant growth inhibition, hits give high values
# Summary of the method: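 A genetically defined yeast mutant impaired in DNA damage repair was treated with test compounds, then its growth was measured against cultures receiving vehicle alone.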
# [17] = at 5.0 µM (retest, dose inferred, filed as 0.5)
# [18] = at 50.0 µM (retest, dose inferred, filed as 5.0)
compound,measurement,setting,value
O=c1cccccc1[O-].O=c1cccccc1[O-].O=c1cccccc1[O-].[Eu+3],growth inhibition,[1]; at 1.2 µM,2%
same,growth inhibition,[1]; at 3.7 µM,3%
same,growth inhibition,[1]; at 11.0 µM,32%
same,growth inhibition,[1]; at 33.0 µM,97% (active)
same,growth inhibition,[1]; at 100.0 µM,97% (active)
same,growth inhibition,[2]; at 1.2 µM,6%
same,growth inhibition,[2]; at 3.7 µM,2%
same,growth inhibition,[2]; at 11.0 µM,14%
same,growth inhibition,[2]; at 33.0 µM,97% (active)
same,growth inhibition,[2]; at 100.0 µM,97% (active)
same,growth inhibition,[3]; at 1.2 µM,0%
same,growth inhibition,[3]; at 3.7 µM,-1%
same,growth inhibition,[3]; at 11.0 µM,16%
same,growth inhibition,[3]; at 33.0 µM,95% (active)
same,growth inhibition,[3]; at 100.0 µM,96% (active)
same,growth inhibition,[4]; at 1.2 µM,13%
same,growth inhibition,[4]; at 3.7 µM,8%
same,growth inhibition,[4]; at 11.0 µM,14%
same,growth inhibition,[4]; at 33.0 µM,97% (active)
same,growth inhibition,[4]; at 100.0 µM,98% (active)
same,growth inhibition,[5]; at 1.2 µM,6%
same,growth inhibition,[5]; at 3.7 µM,-29%
same,growth inhibition,[5]; [17],38%
same,growth inhibition,[5]; at 11.0 µM,71% (active)
same,growth inhibition,[5]; at 33.0 µM,97% (active)
same,growth inhibition,[5]; [18],38%
same,growth inhibition,[5]; at 50.0 µM,92.5% (active)
same,growth inhibition,[5]; at 100.0 µM,93% (active)
same,growth inhibition,[6]; at 1.2 µM,-1%
same,growth inhibition,[6]; at 3.7 µM,2%
same,growth inhibition,[6]; [17],26%
same,growth inhibition,[6]; at 11.0 µM,16%
same,growth inhibition,[6]; at 33.0 µM,90% (active)
same,growth inhibition,[6]; [18],26%
same,growth inhibition,[6]; at 50.0 µM,91.7% (active)
same,growth inhibition,[6]; at 100.0 µM,98% (active)
same,growth inhibition,[7]; at 1.2 µM,3%
same,growth inhibition,[7]; at 3.7 µM,7%
same,growth inhibition,[7]; at 11.0 µM,25%
same,growth inhibition,[7]; at 33.0 µM,98% (active)
same,growth inhibition,[7]; at 100.0 µM,98% (active)
same,growth inhibition,[8]; [17],65%
same,growth inhibition,[8]; [18],65%
same,growth inhibition,[8]; at 50.0 µM,89.7% (active)
same,growth inhibition,[9]; at 1.2 µM,5%
same,growth inhibition,[9]; at 3.7 µM,11%
same,growth inhibition,[9]; at 11.0 µM,25%
same,growth inhibition,[9]; at 33.0 µM,92% (active)
same,growth inhibition,[9]; at 100.0 µM,98% (active)
same,growth inhibition,[10]; [17],5%
same,growth inhibition,[10]; [18],5%
same,growth inhibition,[10]; at 50.0 µM,86.7% (active)
same,growth inhibition,[11]; at 1.2 µM,1%
same,growth inhibition,[11]; at 3.7 µM,1%
same,growth inhibition,[11]; [17],8%
same,growth inhibition,[11]; at 11.0 µM,2%
same,growth inhibition,[11]; at 33.0 µM,96% (active)
same,growth inhibition,[11]; [18],8%
same,growth inhibition,[11]; at 50.0 µM,92.8% (active)
same,growth inhibition,[11]; at 100.0 µM,98% (active)
same,growth inhibition,[12]; at 1.2 µM,1%
same,growth inhibition,[12]; at 3.7 µM,3%
same,growth inhibition,[12]; at 11.0 µM,22%
same,growth inhibition,[12]; at 33.0 µM,99% (active)
same,growth inhibition,[12]; at 100.0 µM,98% (active)
same,growth inhibition,[13]; at 1.2 µM,-4%
same,growth inhibition,[13]; at 3.7 µM,-1%
same,growth inhibition,[13]; at 11.0 µM,13%
same,growth inhibition,[13]; at 33.0 µM,95% (active)
same,growth inhibition,[13]; at 100.0 µM,98% (active)
same,growth inhibition,[14]; at 1.2 µM,2%
same,growth inhibition,[14]; at 3.7 µM,1%
same,growth inhibition,[14]; at 11.0 µM,26%
same,growth inhibition,[14]; at 33.0 µM,98% (active)
same,growth inhibition,[14]; at 100.0 µM,98% (active)
same,growth inhibition,[15]; [17],24%
same,growth inhibition,[15]; [18],24%
same,growth inhibition,[15]; at 50.0 µM,89.8% (active)
same,growth inhibition,[16]; at 1.2 µM,3%
same,growth inhibition,[16]; at 3.7 µM,15%
same,growth inhibition,[16]; at 11.0 µM,42%
same,growth inhibition,[16]; at 33.0 µM,98% (active)
same,growth inhibition,[16]; at 100.0 µM,97% (active)
